Screening data from PubChem.
Pf growth 96h: inhibits malaria parasite growth, 96 h; P. falciparum luciferase reporter growth, 96 h; Potency, µM (series often up to 28.7 µM), for inactives: at the top dose activity change, negative = inhibition, hits mostly inhibitors; hit rate 6.9% among 320,000; AID 504834; further: potency means the concentration at half of the fitted maximal effect; on the % scale 0 is the no-effect control and ±100 the full control effect
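Plates of compound plus infected erythrocytes (2% hematocrit, 0.05% parasitemia final) incubate 96 hours, 37 C, 5% CO2. Detection reagent added; reduced luminescence from the parasites' luciferase reporter flags inhibition.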
Cycloheximide cs: affects cycloheximide protein synthesis inhibition readout, counter-screen. cell reporter, cycloheximide protein synthesis inhibition counterscreen. max response, %. hit rate 12% among 300,000; in the data active means max response mostly above about 13%, no sharp cut-off; inactive means mostly below about 14%; further: read at 38.3 µM for the half of the compounds with a filed dose; 0% is about no effect
Pf growth 48h: P. falciparum growth inhibition at 48 hours (one generation); Potency, µM (series often up to 28.7 µM), for the others: top-dose activity change, negative = inhibition, hits mostly inhibitors; hit rate 5.9% among 310,000; P. falciparum luciferase growth in erythrocytes, 48 h; further: potency means the concentration at half of the fitted maximal effect; on the % scale 0 is the no-effect control and ±100 the full control effect
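Parasite viability was followed by luminescence of a genomically integrated firefly luciferase. Cultures held 0.1% parasitemia at 2% hematocrit (final), incubated under 5% CO2 at 37 C.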
NS1 inh: influenza NS1 inhibition; Potency, µM (top dose mostly 46.1 µM), without a hit: at the top dose activity, positive = more growth; hit rate 0.4% among 270,000; calls by dose curve; further: potency means the concentration at half of the fitted maximal effect; actives are rising curves; nearly all actives have a fitted effect of over 50% in size
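Compounds were scored for reversing the slow growth caused by influenza A NS1 in S. cerevisiae, measured by optical density at 600 nm. Assay medium contained 2% galactose at pH 6.0; NS1-free yeast of the same strain were the positive control.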
Shiga toxin inh: Shiga toxin inhibition; Vero cells, Shiga toxin protein synthesis inhibition reporter; inhibition, % at 38.7 µM; hit rate 9.2% among 290,000; in the data active means inhibition mostly above about 28%, no sharp cut-off; inactive means mostly below about 43%; further: 0% is about no effect
* marks the source's active call; other numbers are inactive results; i = inactive; ? = inconclusive; / = not tested or not shown; [ ] = another dose, or the depositor's remark. The list is not random: actives were taken first. Their share in the collection is about 21%. Unless noted, the call rests on the fitted dose curve; in most records, active means well fitted inhibition curve with a large enough effect; inconclusive means small, poorly fitted or top-dose-only effect, or another doubt; inactive means no such curve, though single readings can be large or run the other way.

SMILES	Pf growth 96h	Cycloheximide cs	Pf growth 48h	NS1 inh	Shiga toxin inh
CCOc1ccc(C(=O)Nc2ccccc2N2CCCC2)cc1	?	29*	?	-11%	72
Cc1cc(NC(=O)CS(=O)(=O)c2cn(Cc3ccc(F)cc3)c3ccccc23)no1	13µM*	-3	/	8%	-2
Cc1cccn2c(=O)c(/C=C(\C#N)C(N)=O)c(N3CCN(c4cccc(Cl)c4)CC3)nc12	9.3µM*	6	?	14%	-4
CSCC(=O)N1CCCC(CNC(=O)c2ccccc2Cl)C1 (centres undefined)	10%	15*	0%	0%	28
Cc1ccc(NC(=O)Cn2c(=O)c3cccn3c3ccccc32)c(C)c1	?	-2	?	-2%	-3
Cc1nc2cc3ccccc3cc2n1C	-84%	19*	-3%	-37%	48*
CC(C)c1ccc(NC(=S)NN2C(C)CCCC2C)cc1 (centres undefined)	6.6µM*	1	?	/	10
COc1cccc2c(=O)n(CC(=O)Nc3ccc(F)cc3)ccc12	74%	5	33%	11%	-6
CN(C)CCCn1c(=S)[nH]c2ccccc2c1=O	15%	-2	13%	/	-17
Cc1c(C)c2c(c(C)c1O)CCC(C)(COc1ccc(Cc3sc(=O)[nH]c3O)cc1)O2 (centres undefined)	/	1	/	/	15
O=C(C1CCN(C2CCN(C/C=C/c3ccccc3)CC2)CC1)N1CCOCC1	76%	4	-22%	0%	-4
CC(C)(C)c1ccc(-n2ncc3c2CCCC3NC(=O)c2cnccn2)cc1 (centres undefined)	?	30*	?	7%	73*
CCOc1ccc(N2C(=O)CC(N3CCN(c4ccc(C(=O)c5ccncc5)cc4)CC3)C2=O)cc1 (centres undefined)	/	/	/	-103%	/
O=C(COC(=O)c1ccc2c(=O)n3c(nc2c1)CCC3)Nc1ccc(OC(F)F)cc1	23%	-2	15%	6%	-3
CCOC(=O)N1CCC(N2CCN(CCC(C)C)C(CCO)C2)CC1 (centres undefined)	12%	-2	37%	5%	-11
Cc1c(C(=O)Nc2ccc(F)cc2)nnn1-c1cccc(C(F)(F)F)c1	3%	47*	31%	/	49*
Cc1cc(/C=N/NC(=O)c2ccncc2)c(C)n1-c1cccc(C(F)(F)F)c1	34%	8	?	-7%	6
Cc1nc2cc(NC(=O)CS(=O)(=O)c3ccc(F)cc3)ccc2s1	9%	/	15%	/	/
Clc1nc(Cl)nc(NCCC2=CCCCC2)n1	?	10	?	/	15
CCc1ccc(NC(=O)Nc2cnccn2)cc1	51%	47*	125%	-45%	102*
O=S(=O)(Cc1ccccc1)N1CCN(Cc2ccc(F)cc2Cl)CC1	-13%	-2	13%	14%	-18
O=C(CN1CCOCC1)Nc1ccccc1F	0%	-2	4%	0%	/
O=C(Nc1ccccc1)c1ccc(=O)n(Cc2cccc(Cl)c2)c1	-3%	-2	?	-5%	-8
CNC(=O)c1[nH]cnc1C(=O)Nc1ccc(C)cc1	-9%	9	13%	-3%	9
O=C(CCc1ccccc1)OCC(=O)c1ccc([N+](=O)[O-])cc1	12µM*	11	21%	/	-4
SMILES	Pf growth 96h	Cycloheximide cs	Pf growth 48h	NS1 inh	Shiga toxin inh
O=C(NCCc1ccccc1)C1CCCN(S(=O)(=O)c2cccnc2)C1 (centres undefined)	11%	14	-4%	-4%	14
CCN(Cc1ccccc1)C(c1cccs1)c1nnnn1C1CCCCC1 (centres undefined)	0%	-1	9.3µM*	-39%	-3
COc1ccc(-n2ncc(N(C)n3cccc3)c(Cl)c2=O)cc1	i	28*	306%	-70%	87*
COC(=O)c1cc(C#N)c(N2CCN(C)CC2)nc1C	8%[5.75 µM]	-3	3%	/	19
COc1ccc(Nc2cc(O)c3ncccc3c2)cc1	0.41µM*	/	0.47µM*	/	/
O=C(Cn1nnc(-c2ccccc2)n1)NCc1cccs1	/	5	21%	-16%	11
